# From PubChem BioAssay (NCI)
# The panel holds about 83,000 compounds, 20% with a hit somewhere; the sample as a whole holds those more often.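 Results are percent growth after 48 hours of single-concentration exposure. 100 means growth as in untreated cells, lower positive values show inhibition; negative values down to -100 show cell death.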 Values without a mark were called inactive. Activity calls are given as the source filed them. Rule for the calls: active = growth percent below 10; inactive = the rest.
# Tests used:
# Test in all cases: NCI-60 one-dose screen, 48 h (100 = growth as untreated, 0 = no growth, -100 = all killed)
# Conditions in all cases: 10 µM unless noted
# SK-MEL-2 melanoma = test system: SK-MEL-2 melanoma
# SN12C renal = test system: SN12C renal
# UO-31 renal = test system: UO-31 renal
# TK-10 renal = test system: TK-10 renal
# ACHN renal = test system: ACHN renal
# CAKI-1 renal = test system: CAKI-1 renal
# A498 renal = test system: A498 renal
# MOLT-4 leukemia = test system: MOLT-4 leukemia
# SR leukemia = test system: SR leukemia
# RPMI-8226 leukemia = test system: RPMI-8226 leukemia
# OVCAR-8 ovarian = test system: OVCAR-8 ovarian
# OVCAR-5 ovarian = test system: OVCAR-5 ovarian
# OVCAR-4 ovarian = test system: OVCAR-4 ovarian
# SK-OV-3 ovarian = test system: SK-OV-3 ovarian
# IGROV1 ovarian = test system: IGROV1 ovarian
# OVCAR-3 ovarian = test system: OVCAR-3 ovarian
# HS 578T breast = test system: HS 578T breast
# NCI/ADR-RES ovarian = test system: NCI/ADR-RES ovarian
SMILES,growth (SK-MEL-2 melanoma),growth (SN12C renal),growth (UO-31 renal),growth (TK-10 renal),growth (ACHN renal),growth (CAKI-1 renal),growth (A498 renal),growth (MOLT-4 leukemia),growth (SR leukemia),growth (RPMI-8226 leukemia),growth (OVCAR-8 ovarian),growth (OVCAR-5 ovarian),growth (OVCAR-4 ovarian),growth (SK-OV-3 ovarian),growth (IGROV1 ovarian),growth (OVCAR-3 ovarian),growth (HS 578T breast),growth (NCI/ADR-RES ovarian)
CCCCCCC(=O)C(C)C,115%,104%,92.3%,101%,103%,91%,115%,96.6%,90.7%,105%,99.1%,110%,110%,110%,102%,107%,105%,103%
CSCc1ncc(-c2ccc(C(F)(F)F)cc2)c(NC2CCCCCC2)n1,57.5% [25 µM],83.2% [25 µM],51.9% [25 µM],97% [25 µM],77.9% [25 µM],25.1% [25 µM],60.8% [25 µM],23% [25 µM],13.4% [25 µM],3.14% [25 µM] (active),75.1% [25 µM],97% [25 µM],83% [25 µM],97.9% [25 µM],81.2% [25 µM],39.4% [25 µM],–,74.9% [25 µM]
CCCCCCCCCCC(C[N+](C)(C)C/C=C/c1ccccc1)C(O)c1ccccc1 (centres undefined),-52.7% (active),15.8%,74.1%,-2.74% (active),72.2%,87.5%,59%,-24.4% (active),-46.2% (active),-50.8% (active),20.5%,42.6%,8.79% (active),53.1%,-70.9% (active),-50.7% (active),49%,97.6%
CCCCCCCCCCCCCCCCNC(=S)N/N=C/c1ccc(O)cc1O,75.4%,74.2%,49.8%,57.8%,77%,55.9%,91.1%,48.5%,41.2%,59.7%,56.2%,95.3%,66.9%,87.7%,55.2%,73.1%,97.6%,69.9%
CN(CCC#N)c1ccc(/C=C(\C#N)c2cccc(C(F)(F)F)c2)cc1,51%,72.1%,53.4%,69.3%,76.1%,49.8%,74.1%,53.8%,–,57.4%,76.1%,76.9%,68.3%,98.1%,65.7%,69.4%,89.2%,40.3%
O=P(OCCCl)(OCCCl)C(O)c1ccccc1Cl (centres undefined),112%,111%,80.2%,102%,98.4%,76.4%,121%,99.8%,89.3%,110%,104%,107%,111%,104%,98.6%,96.8%,106%,109%
CCOC(=O)/C(C#N)=C(/CC)OCC,91.7%,109%,84.1%,91.9%,94.6%,95.4%,122%,85%,85.6%,103%,98.8%,106%,106%,105%,105%,104%,115%,112%
CCCCCCCCCCCCCCCCNC(=O)Nc1ccc(C)c(NC(=O)NCCCCCCCCCCCCCCCC)c1,117%,103%,74.3%,112%,98.7%,117%,113%,104%,–,99.2%,105%,109%,108%,105%,107%,109%,95.1%,112%
O=C1CCNC1,109%,103%,92.1%,100%,101%,113%,94.9%,98.8%,106%,102%,100%,105%,97.8%,107%,118%,109%,114%,110%
O=C(OCC1CC2(Cl)C(Cl)=C(Cl)C1(Cl)C2(Cl)Cl)C1C(C(=O)OCC2CC3(Cl)C(Cl)=C(Cl)C2(Cl)C3(Cl)Cl)C2(Cl)C(Cl)=C(Cl)C1(Cl)C2(Cl)Cl (centres undefined),111%,105%,91.8%,105%,95.6%,90.8%,117%,85%,93%,103%,104%,105%,110%,110%,115%,107%,117%,106%
CCCCCCCCCC[N+](C)(C)N,105%,103%,90.3%,74.4%,105%,78.4%,105%,80.5%,72.7%,78.1%,88.1%,101%,99.1%,99.4%,83.8%,100%,91.9%,112%
CCCCCCCCCCCCCCCCNC(=S)N/N=C/c1ccc(OC)cc1,107%,93.5%,78%,110%,104%,92%,113%,106%,106%,93.2%,92.1%,105%,113%,114%,106%,110%,107%,101%
CCCCCCCCCCCCOC(=N)N(C)C,95.8%,101%,91%,94%,93.6%,80.7%,103%,93.5%,82.4%,99.7%,98.9%,99.4%,117%,97.3%,106%,92.6%,97.1%,102%
CC#Cc1nc(Nc2cc(C)[nH]n2)c2ccccc2n1,-51.2% [100 µM] (active),-0.924% [100 µM] (active),-6.22% [100 µM] (active),3.15% [100 µM] (active),3.22% [100 µM] (active),-33.2% [100 µM] (active),-94% [100 µM] (active),-43.3% [100 µM] (active),-5.19% [100 µM] (active),-21.3% [100 µM] (active),13.8% [100 µM],29.4% [100 µM],20% [100 µM],29.4% [100 µM],-46.7% [100 µM] (active),-59% [100 µM] (active),–,20.3% [100 µM]
CCCCCCCCCCCC(=O)OC(C)C(=O)Nc1ccccc1 (centres undefined),97.6%,93%,78.2%,94.9%,87.6%,91.2%,103%,96.1%,86.1%,99.8%,95.4%,95.2%,105%,97.6%,103%,102%,94.3%,100%
COc1ccc(Nc2c3ccccc3nc3ccccc23)cc1,54.5%,30.1%,7.72% (active),51.8%,-11% (active),10.2%,42.1%,-9.93% (active),1.46% (active),28.1%,14.7%,36.4%,41.5%,36.1%,22.1%,28.3%,59.5%,28.1%
